The supplement of paper PMC12494721
Counter-ions that a name gives are not always drawn.

Columns and labels:
Details in all cases: incubation time: 27 h, anaerobic, 37 °C;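 for the amine columns active = adjusted P below 0.05 in both replicates with a change the same way and a mean fold change under 0.8 or over 1.25; inactive = the rest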
[1] = system: Clostridium sporogenes DSM 1664; experiment: growth (OD595) fold change vs plate DMSO controls (fold change (ratio)); higher = more growth
Method in brief: (§1)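 Growth is the fold change relative to the median of plate DMSO controls. Readings came from anaerobic mGAM cultures in 96-well plates grown for 27 h at 37 °C and read at 595 nm. They were blank-subtracted, corrected for compound background with 20 µM compound solutions in water, and converted to OD with a calibration factor of 5. Values are means of 2 biological replicates, and fold changes above 1.5 were set to NA.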

[2] = system: Escherichia coli IAI1; experiment: as above
Method in brief: as §1

[3] = system: Klebsiella aerogenes DSM 30053; experiment: as above
Method in brief: as §1

[4] = system: Ruminococcus gnavus DSM 108212; experiment: as above
Method in brief: as §1

[5] = system: Klebsiella aerogenes DSM 30053; experiment: fold change of Histamine concentration vs plate DMSO controls (fold change (ratio)); higher = more amine produced, active = hit call of the paper (significant change in both replicates, either direction)
Method in brief: (§2)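 Anaerobic mGAM cultures of four gut bacterial strains were grown at 37 °C for 27 h in 80 µL wells, starting at OD 0.1 before 1:1 dilution. Compounds were at 20 µM final (sweeteners 50 µM). Whole cultures were extracted with cold acetonitrile/methanol containing 0.1% formic acid and centrifuged. Amines were quantified by LC–triple-quadrupole MS (dynamic MRM) against external calibration curves and drift-corrected within batch. Each value is the fold change versus plate DMSO controls, averaged over 2 biological replicates.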

[6] = system: Clostridium sporogenes DSM 1664; experiment: fold change of Tryptamine concentration vs plate DMSO controls (fold change (ratio)); higher = more amine produced, active = hit call of the paper (significant change in both replicates, either direction)
Method in brief: as §2

[7] = system: Ruminococcus gnavus DSM 108212; experiment: as above
Method in brief: as §2

[8] = system: Escherichia coli IAI1; experiment: fold change of Putrescine concentration vs plate DMSO controls (fold change (ratio)); higher = more amine produced, active = hit call of the paper (significant change in both replicates, either direction)
Method in brief: as §2

[9] = system: Klebsiella aerogenes DSM 30053; experiment: as above
Method in brief: as §2

[10] = system: Escherichia coli IAI1; experiment: fold change of Cadaverine concentration vs plate DMSO controls (fold change (ratio)); higher = more amine produced, active = hit call of the paper (significant change in both replicates, either direction)
Method in brief: as §2

[11] = system: Klebsiella aerogenes DSM 30053; experiment: as above
Method in brief: as §2

[12] = system: Ruminococcus gnavus DSM 108212; experiment: fold change of 2-Phenylethylamine concentration vs plate DMSO controls (fold change (ratio)); higher = more amine produced, active = hit call of the paper (significant change in both replicates, either direction)
Method in brief: as §2

Compound | growth [1] | growth [2] | growth [3] | growth [4] | fold change of Histamine concentration [5] | fold change of Tryptamine concentration [6] | fold change of Tryptamine concentration [7] | fold change of Putrescine concentration [8] | fold change of Putrescine concentration [9] | fold change of Cadaverine concentration [10] | fold change of Cadaverine concentration [11] | fold change of 2-Phenylethylamine concentration [12]
CN(C)c1nc(N(C)C)nc(N(C)C)n1 [Altretamine] (20 µM) | 0.899 | 1.05 | 0.993 | 0.972 | 1.08 (inactive) | 0.977 (inactive) | 1.06 (inactive) | 1.15 (inactive) | 1.04 (inactive) | 1.01 (inactive) | 1 (inactive) | 1.07 (inactive)
C[N+](C)(C)CCOC(N)=O [Carbachol chloride] (20 µM) | 0.948 | 1 | 0.997 | 1.09 | 1.01 (inactive) | 1.07 (inactive) | 1.09 (inactive) | 0.986 (inactive) | 0.983 (inactive) | 0.957 (inactive) | 1.01 (inactive) | 1.11 (inactive)
NC(=O)c1cccnc1 [Nicotinamide] (20 µM) | 0.909 | 0.979 | 0.964 | 0.672 | 0.994 (inactive) | 0.971 (inactive) | 0.993 (inactive) | 1.02 (inactive) | 0.896 (inactive) | 1 (inactive) | 1.1 (inactive) | 0.953 (inactive)
O=C(O)COc1nn(Cc2ccccc2)c2ccccc12 [Bendazac] (20 µM) | 1.19 | 1.05 | 1.05 | 1.02 | 0.954 (inactive) | 0.948 (inactive) | 0.986 (inactive) | 0.975 (inactive) | 1 (inactive) | 0.973 (inactive) | 1 (inactive) | 0.993 (inactive)
NC(=O)C1CO1 (stereo not given) [Glycidamide] (20 µM) | 0.988 | 0.992 | 0.998 | 1.06 | 1.05 (inactive) | 0.935 (inactive) | 0.988 (inactive) | 0.993 (inactive) | 1.07 (inactive) | 1.02 (inactive) | 1.02 (inactive) | 0.973 (inactive)
Cc1ccccc1N1C(=O)c2cc(S(N)(=O)=O)c(Cl)cc2NC1C (stereo not given) [Metolazone] (20 µM) | 1.14 | 0.984 | 1.02 | 1.07 | 1.04 (inactive) | 0.993 (inactive) | 1.03 (inactive) | 1.02 (inactive) | 0.995 (inactive) | 0.977 (inactive) | 0.993 (inactive) | 1.04 (inactive)
CCOC(=O)C1=C[C@]2(CC)CCCN3CCc4c(n1c1ccccc41)[C@@H]32 [Vinpocetine] (20 µM) | 0.883 | 0.979 | 1.03 | 1.14 | 0.922 (inactive) | 0.964 (inactive) | 0.955 (inactive) | 0.995 (inactive) | 1.02 (inactive) | 1.02 (inactive) | 1.02 (inactive) | 0.972 (inactive)
CC(C)COCC(CN(Cc1ccccc1)c1ccccc1)N1CCCC1 (stereo not given) [Bepridil hydrochloride] (20 µM) | 0.909 | 0.996 | 1.11 | 0.654 | 0.937 (inactive) | 0.913 (inactive) | 0.743 (active) | 1.03 (inactive) | 1.01 (inactive) | 1.01 (inactive) | 1.01 (inactive) | 0.824 (inactive)
Cn1c(=O)c2nc[nH]c2n(C)c1=O [Theophylline monohydrate] (20 µM) | 1.19 | 1.11 | 1.04 | 1.12 | 0.952 (inactive) | 1.1 (inactive) | 1.1 (inactive) | 1.24 (inactive) | 0.957 (inactive) | 0.9 (inactive) | 1.02 (inactive) | 1.15 (inactive)
NC(=O)c1ncn([C@@H]2O[C@H](CO)[C@@H](O)[C@H]2O)c1O [Mizoribine] (20 µM) | 0.99 | 1.06 | 1.06 | 1 | 0.951 (inactive) | 1.02 (inactive) | 1.01 (inactive) | 1.02 (inactive) | 1.02 (inactive) | 0.997 (inactive) | 1.01 (inactive) | 0.982 (inactive)
CO[C@@H]1[C@@H](OC(N)=O)[C@@H](O)[C@H](Oc2ccc3c(O)c(NC(=O)c4ccc(O)c(CC=C(C)C)c4)c(=O)oc3c2C)OC1(C)C [Novobiocin sodium salt] (20 µM) | 1.07 | 0.922 | 0.747 | 0.338 | 0.858 (inactive) | 0.754 (inactive) | 0.176 (active) | 1.18 (inactive) | 0.986 (inactive) | 1.04 (inactive) | 1 (inactive) | 0.208 (active)
CN(c1nccc(=O)[nH]1)C1CCN(c2nc3ccccc3n2Cc2ccc(F)cc2)CC1 [Mizolastine] (20 µM) | 1.22 | 1.02 | 1.04 | 1.24 | 1.03 (inactive) | 0.967 (inactive) | 0.973 (inactive) | 0.986 (inactive) | 0.991 (inactive) | 0.977 (inactive) | 0.982 (inactive) | 0.967 (inactive)
CCC(=O)OCC(=O)[C@@]1(OC(=O)CC)[C@H](C)C[C@H]2[C@H]3[C@H]([C@@H](O)C[C@@]21C)[C@@]1(C)C=CC(=O)C=C1C[C@H]3Cl [Alclometasone dipropionate] (20 µM) | 1.15 | 1.07 | 1.01 | 0.881 | 1.04 (inactive) | 1 (inactive) | 0.947 (inactive) | 1.03 (inactive) | 1.02 (inactive) | 0.986 (inactive) | 0.997 (inactive) | 0.97 (inactive)
C=CCOC(Cn1ccnc1)c1ccc(Cl)cc1Cl (stereo not given) (20 µM) | 1.09 | 0.991 | 1.02 | 0.883 | 0.976 (inactive) | 1.08 (inactive) | 1 (inactive) | 0.942 (inactive) | 0.941 (inactive) | 0.909 (inactive) | 1.06 (inactive) | 1.07 (inactive)
CC[N+](CC)(CC)CCOc1cccc(OCC[N+](CC)(CC)CC)c1OCC[N+](CC)(CC)CC [Gallamine triethiodide] (20 µM) | 1.09 | 1.02 | 1.05 | 0.905 | 0.862 (inactive) | 1.12 (inactive) | 1.09 (inactive) | 1.06 (inactive) | 0.945 (inactive) | 0.947 (inactive) | 1.04 (inactive) | 1.06 (inactive)
CCCSS/C(CCO)=C(/C)N(C=O)Cc1cnc(C)nc1N [Prosultiamine] (20 µM) | 0.945 | 1.01 | 0.993 | 0.919 | 0.951 (inactive) | 1.09 (inactive) | 1.09 (inactive) | 0.949 (inactive) | 0.98 (inactive) | 0.958 (inactive) | 0.984 (inactive) | 1.16 (inactive)
CC(=O)OCC(CCn1cnc2cnc(N)nc21)COC(C)=O [Famciclovir] (20 µM) | 0.805 | 1.06 | 0.981 | 0.993 | 1.15 (inactive) | 1.03 (inactive) | 1.05 (inactive) | 1.03 (inactive) | 1.01 (inactive) | 1.01 (inactive) | 0.979 (inactive) | 1.04 (inactive)
Oc1ccc2ccccc2c1N=Nc1ccccc1 [Sudan I (1-phenylazo-2-hydroxynaphthalene)] (20 µM) | 0.978 | 1.06 | 1.08 | 1.12 | 0.924 (inactive) | 0.919 (inactive) | 1.04 (inactive) | 0.952 (inactive) | 0.893 (inactive) | 0.915 (inactive) | 1.08 (inactive) | 1.07 (inactive)
CC(C)(Oc1ccc(CCNC(=O)c2ccc(Cl)cc2)cc1)C(=O)O [Bezafibrate] (20 µM) | 1.06 | 1.01 | 0.993 | 0.854 | 0.964 (inactive) | 0.996 (inactive) | 1.01 (inactive) | 0.997 (inactive) | 0.991 (inactive) | 0.983 (inactive) | 0.992 (inactive) | 1.01 (inactive)
CCCc1cc(=O)[nH]c(=S)[nH]1 [Propylthiouracil] (20 µM) | 0.934 | 1.06 | 0.995 | 1.05 | 0.972 (inactive) | 1.03 (inactive) | 1.04 (inactive) | 1.05 (inactive) | 1.01 (inactive) | 0.974 (inactive) | 0.995 (inactive) | 1.03 (inactive)
Nc1ccc(S(=O)(=O)Nc2cnc3ccccc3n2)cc1 [Sulfaquinoxaline sodium salt] (20 µM) | 1.03 | 1.01 | 0.991 | 0.994 | 1.04 (inactive) | 0.987 (inactive) | 0.985 (inactive) | 0.911 (inactive) | 1.02 (inactive) | 1.01 (inactive) | 0.991 (inactive) | 0.981 (inactive)
CC(=O)N[C@@H](CC(=O)O)C(=O)N[C@@H](CCC(=O)O)C(=O)O [Spaglumic acid] (20 µM) | 1.09 | 0.992 | 1.03 | 1.18 | 1.03 (inactive) | 1.02 (inactive) | 0.995 (inactive) | 0.939 (inactive) | 0.993 (inactive) | 0.988 (inactive) | 0.988 (inactive) | 1.02 (inactive)
CN(C)CCC=C1c2ccccc2C=Cc2ccccc21 [Cyclobenzaprine hydrochloride] (20 µM) | 0.862 | 1.01 | 0.985 | 0.869 | 1.06 (inactive) | 1.19 (inactive) | 0.915 (inactive) | 0.987 (inactive) | 1 (inactive) | 1.01 (inactive) | 0.985 (inactive) | 0.921 (inactive)
NS(=O)(=O)c1cc(C(=O)NN2C[C@@H]3[C@H]4CC[C@H](C4)[C@@H]3C2)ccc1Cl [Tripamide] (20 µM) | 0.981 | 1.01 | 0.978 | 1.08 | 1.01 (inactive) | 1.03 (inactive) | 1.06 (inactive) | 0.995 (inactive) | 0.981 (inactive) | 0.928 (inactive) | 0.998 (inactive) | 1.05 (inactive)
O=C(O)c1ccccc1Nc1cc(Cl)ccc1C(=O)O [Lobenzarit disodium] (20 µM) | 0.929 | 1 | 1.02 | 1.08 | 1.02 (inactive) | 1.07 (inactive) | 0.976 (inactive) | 0.987 (inactive) | 0.994 (inactive) | 0.932 (inactive) | 1 (inactive) | 1.01 (inactive)
